This is part of a sample that, as a whole, favours compounds with a hit. Of some 83,000 tested, about 20% had one in any assay.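 Cells were grown in 96-well plates and exposed to the test compound at a single concentration for 48 hours; results are reported as percent growth, with values below 10 considered active.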 Values without a mark were called inactive. Calls of active or inactive are those of the source.
System: MDA-MB-468 breast
Test: NCI-60 one-dose screen, 48 h (100 = growth as untreated, 0 = no growth, -100 = all killed)
Conditions: 10 µM unless noted

SMILES | growth
FC(F)(F)c1cccc(CNC2CCN(CCc3ccccc3)CC2)c1 | 87.2%
N=C(N)Sc1cccc[n+]1[O-] | 62.4%
O=C(Cn1cc[n+](CC(=O)c2ccc(-c3ccccc3)cc2)c1)Nc1cccc2cccnc12 | 8.42% (active)
Cc1c(F)cc(C(N)=O)cc1NCC(=O)Nc1ccc([N+](=O)[O-])cc1 | 92.4%
O=C(N/N=C\c1cc(Br)cc(Br)c1O)N/N=C/c1cc(Br)cc(Br)c1O | 57.7%
COc1cc(-c2nn(-c3cccc(NC(=O)CN4CCOCC4)c3)cc2-c2cccnc2)ccc1Cl | 74.9%
C#CCn1c(-c2cc(OC)c(OC)cc2Br)nc(-c2ccccc2)c1-c1ccccc1 | 5.05% (active)
CC12CCCCC1C(C(N)=O)C(=O)O2 (configuration not stated) | 122%
COc1ccc(Cn2cc3c(c2-c2cc(OC)c(OC)c(OC)c2)CCCc2cnoc2-3)cc1N | 46.7%
Cc1ccc(-c2nc(N3CCN(CC(=O)Nc4ccc(Cl)cc4)CC3)c3ccccc3n2)cc1 | 93.3%
COC(=O)[C@]12CC[C@@H](C)[C@H](C)[C@@H]1C1=CC[C@@H]3[C@@]4(C)C(c5cnco5)=C[C@@](C)(CO)C4=CC[C@@]3(C)[C@]1(C)CC2 | 17%
COc1ccc(-n2nc(C(=O)NCC(=O)Nc3nc4cc(OC)ccc4s3)c3ccccc3c2=O)cc1 | -8.37% (active)
Cc1ccc2nc3c(nc2c1)-c1cccc2cccc-3c12 | 48.1%
C[C@@H]1CC[C@@H]2[C@@H]1[C@H](OC(=O)/C=C/c1ccccc1)[C@]1(CCCOCCOCCOCCOC(=O)CCCC[C@@H]3SC[C@@H]4NC(=O)N[C@@H]43)C[C@@H](OC(=O)CO)[C@@]2(C)O1 | 111%
COc1ccc2cc(Cn3cc[n+](Cc4ccc5ccccc5c4)c3)ccc2c1 | -22.9% (active)
C=CC(=O)N[C@H](Cc1ccc(-c2cc(Cl)cc(Cl)c2)cc1)[C@H](O)[C@@H](O)C(=O)O | 85.5%
Cc1ccc(/C(N)=N/C(N)=N/c2nc3ccccc3s2)cc1 | 88.8%
COc1ccc(S(=O)(=O)NCCNc2nccc(-c3c(-c4cccc(N)c4)nc4sccn34)n2)cc1 | 88.5%
COc1ccc(C2CC(c3cc(OC)c(OC)c(OC)c3)=NN2C(C)=O)cc1OCC(=O)Nc1nc2ccc(C(F)(F)F)cc2s1 (configuration not stated) | 84.1%
Cc1ccc(C)n1-c1ccsc1C(=O)NNC(=O)CCl | 88%
COc1cc(/C=C2\CCCC3=C2N=C2SC(C)=CN2C3c2cc(OC)c(OC)c(OC)c2)cc(OC)c1OC (configuration not stated) | -20.7% (active)

SMILES | growth
COc1ccc(-c2ccc(-c3ccc(C(=N)N)nc3)s2)cc1Cl | -51.8% (active)
COc1cc2cc(Oc3ccc(NC(=O)Nc4cccc(C(F)(F)F)c4)cc3)c(C)nc2cc1OCCN(C)C | 79.6%
C/C(=N\NC(=O)CSc1nc2ccccc2c(=O)n1CCc1ccc(S(N)(=O)=O)cc1)c1ccc(Br)cc1 | 84.1%
C=CCn1c(SCC(=O)Nc2ccc(C(=O)/C=C/c3cc(OC)c(OC)c(OC)c3)cc2)nnc1-c1cc(-c2ccc(OC)cc2)nc2ccccc12 | 103%
CC1CCC(C)N(C)C1 (configuration not stated) | 105%
COc1cc(/C=C/C(=O)c2nc3cc(F)ccc3nc2C)cc(OC)c1OC | 23.6%
O=c1ccccc(-c2ccc(-c3ccco3)cc2)c1O | 12.1%
CN(C)Cc1ccc(NC(=O)c2cncc(C#Cc3cnc(N)c4ncccc34)c2)cc1C(F)(F)F | 84%
CC(=O)n1nc(C(=O)OC(C)(C)c2ccccc2)c2ccccc21 | 93.3%
NC(=O)N1N=C(c2cc3ccccc3oc2=O)CC1c1cn(-c2ccccc2)nc1-c1ccc(Cl)cc1 (configuration not stated) | 36.9%
c1ccc(-c2oc3ccccc3c2-c2ccccc2)cc1 | 97.9%
NCCn1cc(-c2nc(-c3c[nH]c4ncccc34)cs2)c2cc(Br)ccc21 | 66%
O=[N+]([O-])c1ccc(-c2nc(N3CCOCC3)c3c4c(sc3n2)CCCC4)cc1 | 94.8%
CCOC(=O)CCC(NC(=O)c1ccc(N)cc1)C(=O)OCC (configuration not stated) | 102%
CCOc1ccc(C(=O)Nc2ncc(Cc3ccc(F)cc3)s2)cc1 | 31.9%
Nc1c(Cl)cc2c(c1Br)C(=O)c1ccccc1C2=O | 85.4%
CCCCCCCCCCCCCCCCCCNC(=O)[C@H]1CSC(c2ccc(OC)c(F)c2)N1 (some centres not stated) | 76.9%
O=c1[nH]c(O)c(/C=C2/C=Nc3ccccc32)[nH]1 | 66.1%
O=c1oc2ccc(Br)cc2c(=O)n1-c1ccc(I)cc1F | -0.692% (active)
N#Cc1c(-c2ccc(Br)cc2)nc2c(N=Nc3ccc(S(N)(=O)=O)cc3)c(N)nn2c1N | 23.6%
CCOC(=O)c1nc(Nc2ccc(C(C)=O)cc2)sc1C | 96.9%

SMILES | growth
O=C(CCCSc1nc(-c2ccccc2)cc(-c2ccc(Cl)cc2)n1)NO | -43.9% (active)
COc1ccc(OC)c(Cn2cc3c(c2-c2ccccc2)CCc2cnoc2-3)c1 | 29.7%
CCN(CC)CCS(=O)(=O)CCNc1ccnc2cc(Cl)ccc12 | -49.2% (active)
O=C(/C=C/c1ccc(Cl)c(Cl)c1)Nc1ncc(Cc2ccc(Cl)c(Cl)c2)s1 | 68.5%
CC[C@@H](C)OC(=O)c1nn(C(C)=O)c2ccccc12 | 82.4%
NS(=O)(=O)c1ccc(N=Nc2ccc(-c3nn4cc(-c5ccccc5)nc4s3)cc2)cc1 | 100%
COc1ccc(-c2nn(-c3cccc(Cl)c3)cc2-c2cc(-c3ccc(Br)cc3)nc(N)n2)cc1 | 95%
CN(C)c1ccc(/C=C/C(=O)c2ccc(NC(N)=O)cc2)cc1 | 81%
CC[C@H](C)[C@@H]1NC(=O)[C@H](Cc2ccc(O)cc2)N(C)C(=O)[C@H](Cc2ccccc2)NC(=O)CN(C)C(=O)[C@@H]2CCCN2C(=O)[C@@H](Cc2ccccc2)N(C)C(=O)[C@H](CC(C)C)NC1=O | -13.3% (active)
OCC1CCC(O)C(CO)N1 (configuration not stated) | 104%
COc1ccc(/C=C2\COc3ccc(O)cc3C2=O)c(OC)c1OC | 48.8%
N#Cc1c(-c2cccs2)cc(-c2cnccn2)nc1SCC(=O)c1ccc(F)cc1 | 101%
O=C(O)COc1ccc(Cl)cc1C1CCCCC1 | 97.6%
COc1ccc(C/C(C)=C(/c2ccc(OCCN3CCCCCC3)cc2)c2ccc(OC(=O)c3ccccc3)cc2)cc1 | 111%
CCc1nc(C)cn1C(=O)OCc1nc2nc(Cl)nc(N3CCOCC3)c2[nH]1 | -54.6% (active)
OCC(O)C(O)C(O)C(/C=N/Nc1ccccc1)=N/Nc1ccccc1 (configuration not stated) | 68%
O=C(Nc1ccc2ncnc(Nc3ccc(Oc4cccc(F)c4)c(Cl)c3)c2c1)c1ccc(CN2CCOCC2)cc1 | 18.8%
CC/C(=C(\c1ccccc1)c1ccc(OCCN(C)C)cc1)c1ccccc1 | -13.3% (active)
CCC(=C(c1ccc(OCCN2CCCCCC2)cc1)c1ccc(OCCN2CCCCCC2)cc1)c1ccc(Cl)cc1 | -83.3% (active)
CNc1nc(C)c(-c2nc(Nc3cccc(S(N)(=O)=O)c3)ncc2F)s1 | -38.3% (active)
Fc1ccc(Cn2cc(CSc3nc4ccccc4o3)nn2)cc1 | 109%

SMILES | growth
CN1CCN(Cc2ccc(NC(=O)c3[nH]ncc3Nc3cc(OC4CCCC4)ncn3)cc2)CC1 | 16.1%
O=C(O)c1c(=O)cccc2ssc12 | -50.5% (active)
O=C(NN1C(=O)CSC1c1ccc(Cl)cc1)c1cccnc1 (configuration not stated) | 115%
COc1cc(OC)cc(N2CCN(C(=O)Nc3nc4cc(F)ccc4nc3OC)CC2)c1 | -5.78% (active)
Cc1nn(-c2ccccc2)c(Cl)c1/C=C(/NC(=O)c1ccccc1)c1nc2ccccc2[nH]1 | 113%
N#CC1=C(c2ccc(Cl)cc2)Nc2c(c(-c3ccc(Cl)cc3)nn2-c2ccccc2)C12C(=O)Nc1ccc(Cl)cc12 (configuration not stated) | 52.9%
C[C@H]1C(=O)C23CCC1C[C@@]21O[C@@H]2C(C)(C)C=CC(=O)C23COC1=O | 102%
Nc1nc(=O)n([C@H]2CC=C(CO)O2)cc1F | 106%
CN1CCN(Cc2ccc(NC(=O)c3[nH]ncc3Nc3ncnc4[nH]ccc34)cc2)CC1 | -51.8% (active)
O=C1C=CC(=O)c2c1nc1n2CCCC1 | 90.2%
O=C(NC1CCN(Cc2ccccc2)CC1)c1cc(C(=O)NC2CCN(Cc3ccccc3)CC2)cc(C(=O)NC2CCN(Cc3ccccc3)CC2)c1 | 84.9%
O=C1C2=C(Nc3cc([N+](=O)[O-])ccc3N2)OC1c1c2ccccc2cc2ccccc12 (configuration not stated) | 37.3%
CCOC(=O)c1cc2c(n1Cc1cccc(OC)c1)-c1oncc1CC2 | -2.28% (active)
CC(C)(C)OC(=O)N1CCc2c(sc3ncnc(N/N=C/c4ccccc4Br)c23)C1 | 71.5%
COc1cc(C2CC(c3cccc(Nc4ccnc5cc(Cl)ccc45)c3)=NN2c2ccccc2)cc(OC)c1OC (configuration not stated) | 82.1%
CNC(=O)c1cc(Oc2ccc3nc(NC(=O)c4cccc(C(F)(F)F)c4)sc3c2)ccn1 | 106%
O=C(NCCCNc1cc(-c2cn(-c3ccccc3)nc2-c2cccc(O)c2)ccn1)Nc1ccc(F)cc1 | -19.4% (active)
COc1ccc2c(c1)nc(N)c1c3cccnc3cn21 | 13.4%
COc1ccc(-c2nn(-c3ccccc3)cc2/C=C2/SC(=S)N(C)C2=O)cc1 | 89.1%
